In PubChem BioAssay:
Values without a mark were called inactive. Active and inactive are the calls of the source. Cut-off read from the data, not from the text of the source, unless noted: active = inhibition above about 33%; inactive = the rest.

Experiments:
[1] = target: Nuclear receptor coactivator 3 (Homo sapiens) (UniProt Q9Y6Q9); assay: NCOA3 GAL4-fusion reporter inhibition – cell-based, luminescence, quadruplicate, confirmation (AID 588792;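 active = mean inhibition over 43.08%, the solvent-only control mean plus 3 SD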;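 note: 0% = DMSO treated cells and 100% = gossypol at 36 µM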); conditions: HEK293 GAL4-SRC3 luciferase reporter, at 3.6 µM, hits give high values
[2] = system: transactivating tegument protein VP16 (Human herpesvirus 1), Gal4-VP16 luciferase reporter; assay: repression of VP16-driven luciferase reporter – cell-based, luminescence, high throughput, counter-screen for SRC3 inhibitor project (AID 588794; in the data active = inhibition above about 30%); conditions: mammalian cells, at 3.6 µM, hits give high values
[3] = target: Nuclear receptor coactivator 1 (Homo sapiens) (UniProt Q15788); assay: NCOA1 GAL4-fusion reporter inhibition – cell-based, luminescence, quadruplicate, confirmation (AID 588820;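 active = mean inhibition above 46.68%, the untreated control wells mean plus 3 SD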;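 note: 0% = DMSO wells and 100% = gossypol 36 µM treated wells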); conditions: HEK293 GAL4-SRC1 luciferase reporter, at 3.6 µM, hits give high values
[4] = repression of VP16-driven luciferase reporter – cell-based, luminescence, high throughput, counter-screen for SRC1 inhibitor project (AID 588824; in the data active = inhibition above about 25%); conditions: cell-based VP16 transactivation luciferase luminescence; at 3.6 µM; hits give high values
[5] = StAR promoter reporter inhibitors, counter-screen for LRH-1 inverse agonist project, cell-based, luminescence, high throughput (AID 651611; in the data active = inhibition above about 28%); conditions: StAR promoter luciferase reporter counterscreen, at 3.6 µM, hits give high values
[6] = target: Nuclear receptor subfamily 5 group A member 2 (Homo sapiens) (UniProt O00482); assay: NR5A2 activity suppression in reporter cells – cell-based, luminescence, confirmation (AID 651613; in the data active = inhibition above about 42%;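 note: HEK293T cells co-transfected with LRH-1 and StAR promoter luciferase reporter; 0% = vehicle wells and 100% = parental cells lacking receptor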); conditions: cell-based LRH-1 luciferase reporter, inverse agonism; at 3.6 µM; hits give high values
[7] = target: Steroidogenic factor 1 (Homo sapiens) (UniProt Q13285); assay: inverse agonism at SF1 nuclear receptor – cell-based, luminescence, high throughput, counter-screen for LRH-1 inverse agonist project (AID 651614; in the data active = inhibition above about 44%;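 note: cells cotransfected with StAR promoter reporter and SF1 expression vector; 0% = vehicle on cells with receptor and 100% = vehicle on cells lacking receptor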); conditions: cell-based SF1 luciferase reporter, at 3.6 µM, hits give high values
[8] = compounds suppressing VP16-driven luciferase signal – cell-based, luminescence, high throughput, counter-screen for LRH-1 inverse agonist project (AID 651615); conditions: Gal4-VP16 luciferase reporter cells, at 3.6 µM, hits give high values

Sequence of Nuclear receptor coactivator 3 (Homo sapiens) (Q9Y6Q9 whole entry, looked up, the tested form may be a part): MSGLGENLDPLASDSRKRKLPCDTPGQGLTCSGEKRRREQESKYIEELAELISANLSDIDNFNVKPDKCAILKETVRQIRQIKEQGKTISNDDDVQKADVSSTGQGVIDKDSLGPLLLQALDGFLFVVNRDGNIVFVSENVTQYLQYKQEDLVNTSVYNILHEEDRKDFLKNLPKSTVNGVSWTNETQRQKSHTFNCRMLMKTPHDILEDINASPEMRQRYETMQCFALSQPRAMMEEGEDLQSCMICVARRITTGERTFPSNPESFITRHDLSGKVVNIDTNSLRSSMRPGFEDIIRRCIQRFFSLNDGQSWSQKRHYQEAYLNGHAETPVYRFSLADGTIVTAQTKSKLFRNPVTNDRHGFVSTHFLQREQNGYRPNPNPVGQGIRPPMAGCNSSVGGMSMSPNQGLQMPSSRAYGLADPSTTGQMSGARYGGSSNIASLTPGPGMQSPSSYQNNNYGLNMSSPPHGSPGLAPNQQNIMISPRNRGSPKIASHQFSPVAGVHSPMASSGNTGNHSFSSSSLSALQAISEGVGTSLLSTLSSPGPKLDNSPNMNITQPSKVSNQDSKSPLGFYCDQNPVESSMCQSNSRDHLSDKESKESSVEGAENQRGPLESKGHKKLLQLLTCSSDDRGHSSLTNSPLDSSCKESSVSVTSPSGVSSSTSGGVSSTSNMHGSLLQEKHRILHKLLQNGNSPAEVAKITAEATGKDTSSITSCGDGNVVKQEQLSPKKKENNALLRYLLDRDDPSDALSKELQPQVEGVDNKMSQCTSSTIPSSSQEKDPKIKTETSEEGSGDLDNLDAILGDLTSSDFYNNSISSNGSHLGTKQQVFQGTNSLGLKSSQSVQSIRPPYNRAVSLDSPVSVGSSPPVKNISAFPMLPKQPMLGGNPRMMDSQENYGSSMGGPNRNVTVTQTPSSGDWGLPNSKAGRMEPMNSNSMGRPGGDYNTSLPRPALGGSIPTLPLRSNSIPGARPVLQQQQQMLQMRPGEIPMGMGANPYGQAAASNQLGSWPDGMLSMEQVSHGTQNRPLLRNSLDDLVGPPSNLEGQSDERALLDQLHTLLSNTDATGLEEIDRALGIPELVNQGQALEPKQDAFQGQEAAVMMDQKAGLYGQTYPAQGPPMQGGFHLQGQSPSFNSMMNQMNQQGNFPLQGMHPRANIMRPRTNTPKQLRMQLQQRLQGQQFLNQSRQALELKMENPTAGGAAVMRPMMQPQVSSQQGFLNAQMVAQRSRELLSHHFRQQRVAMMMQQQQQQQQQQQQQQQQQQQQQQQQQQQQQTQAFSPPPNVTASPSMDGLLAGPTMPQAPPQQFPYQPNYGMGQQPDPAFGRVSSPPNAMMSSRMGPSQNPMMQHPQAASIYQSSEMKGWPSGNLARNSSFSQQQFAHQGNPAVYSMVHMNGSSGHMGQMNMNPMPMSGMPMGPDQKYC
Sequence of Nuclear receptor subfamily 5 group A member 2 (Homo sapiens) (O00482 whole entry, looked up): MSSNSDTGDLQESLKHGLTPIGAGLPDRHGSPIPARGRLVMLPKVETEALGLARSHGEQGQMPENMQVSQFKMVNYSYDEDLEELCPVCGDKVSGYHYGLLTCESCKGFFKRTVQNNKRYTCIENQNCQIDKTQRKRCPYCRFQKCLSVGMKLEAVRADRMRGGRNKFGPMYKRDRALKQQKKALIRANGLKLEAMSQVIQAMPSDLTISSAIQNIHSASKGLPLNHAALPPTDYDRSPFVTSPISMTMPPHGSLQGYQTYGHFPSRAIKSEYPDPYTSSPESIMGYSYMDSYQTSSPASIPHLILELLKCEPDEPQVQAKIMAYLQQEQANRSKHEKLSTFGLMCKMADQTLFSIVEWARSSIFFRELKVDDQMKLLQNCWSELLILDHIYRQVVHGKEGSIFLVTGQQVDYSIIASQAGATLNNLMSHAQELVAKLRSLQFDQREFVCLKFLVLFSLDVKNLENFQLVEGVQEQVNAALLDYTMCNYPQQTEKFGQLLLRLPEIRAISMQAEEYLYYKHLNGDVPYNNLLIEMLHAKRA
Sequence of Nuclear receptor coactivator 1 (Homo sapiens) (Q15788 whole entry, looked up, the tested form may be a part): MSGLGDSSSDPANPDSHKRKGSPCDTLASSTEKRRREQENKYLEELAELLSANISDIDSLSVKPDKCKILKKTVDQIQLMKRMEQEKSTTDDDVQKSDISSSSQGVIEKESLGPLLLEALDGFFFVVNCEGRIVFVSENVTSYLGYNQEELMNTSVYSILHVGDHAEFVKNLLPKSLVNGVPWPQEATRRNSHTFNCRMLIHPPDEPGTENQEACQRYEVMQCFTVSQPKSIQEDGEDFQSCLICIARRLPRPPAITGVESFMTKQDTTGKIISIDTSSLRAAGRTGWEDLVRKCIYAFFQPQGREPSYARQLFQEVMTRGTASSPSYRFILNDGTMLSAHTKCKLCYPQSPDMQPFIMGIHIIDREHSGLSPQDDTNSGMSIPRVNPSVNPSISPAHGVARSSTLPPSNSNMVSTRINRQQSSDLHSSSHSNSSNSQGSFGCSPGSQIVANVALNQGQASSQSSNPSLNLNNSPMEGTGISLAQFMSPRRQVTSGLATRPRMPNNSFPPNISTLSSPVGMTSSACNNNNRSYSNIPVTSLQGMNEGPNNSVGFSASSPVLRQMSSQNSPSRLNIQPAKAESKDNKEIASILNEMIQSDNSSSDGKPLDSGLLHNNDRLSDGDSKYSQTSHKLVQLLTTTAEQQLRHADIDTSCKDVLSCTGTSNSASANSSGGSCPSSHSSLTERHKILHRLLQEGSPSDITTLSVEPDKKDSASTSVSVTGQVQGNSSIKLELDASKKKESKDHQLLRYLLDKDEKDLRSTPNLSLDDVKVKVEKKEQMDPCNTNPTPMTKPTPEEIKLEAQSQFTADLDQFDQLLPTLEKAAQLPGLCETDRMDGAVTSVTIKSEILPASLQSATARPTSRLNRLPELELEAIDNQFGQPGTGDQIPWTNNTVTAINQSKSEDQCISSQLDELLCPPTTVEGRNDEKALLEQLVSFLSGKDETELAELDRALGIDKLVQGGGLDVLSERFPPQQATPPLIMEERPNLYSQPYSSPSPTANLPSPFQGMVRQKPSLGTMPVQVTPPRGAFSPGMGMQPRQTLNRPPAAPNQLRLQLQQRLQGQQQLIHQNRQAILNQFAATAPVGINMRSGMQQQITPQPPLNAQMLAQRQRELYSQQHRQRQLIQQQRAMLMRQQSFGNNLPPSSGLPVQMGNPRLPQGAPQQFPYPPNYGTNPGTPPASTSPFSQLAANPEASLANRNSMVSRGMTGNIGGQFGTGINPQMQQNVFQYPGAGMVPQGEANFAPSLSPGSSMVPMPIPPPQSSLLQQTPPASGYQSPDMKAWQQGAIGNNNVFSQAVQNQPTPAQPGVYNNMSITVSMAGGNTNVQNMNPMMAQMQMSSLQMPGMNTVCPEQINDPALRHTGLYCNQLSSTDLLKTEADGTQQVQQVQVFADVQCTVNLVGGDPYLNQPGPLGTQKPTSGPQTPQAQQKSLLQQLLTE
Sequence of Steroidogenic factor 1 (Homo sapiens) (Q13285 whole entry, looked up, the tested form may be a part): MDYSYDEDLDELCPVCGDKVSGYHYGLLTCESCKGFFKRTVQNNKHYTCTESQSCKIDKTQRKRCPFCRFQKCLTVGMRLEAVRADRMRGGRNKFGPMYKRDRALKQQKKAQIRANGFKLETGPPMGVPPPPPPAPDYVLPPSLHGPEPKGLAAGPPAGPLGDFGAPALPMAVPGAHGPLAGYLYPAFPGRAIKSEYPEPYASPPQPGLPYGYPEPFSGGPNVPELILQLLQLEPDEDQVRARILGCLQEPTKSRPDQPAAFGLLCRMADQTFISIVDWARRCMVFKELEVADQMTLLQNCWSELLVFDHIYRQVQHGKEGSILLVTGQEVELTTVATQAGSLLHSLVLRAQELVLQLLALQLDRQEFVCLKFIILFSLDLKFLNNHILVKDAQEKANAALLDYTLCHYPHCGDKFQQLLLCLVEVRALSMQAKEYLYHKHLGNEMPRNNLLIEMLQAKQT

Structure (SMILES) | inhibition [1] | inhibition [2] | inhibition [3] | inhibition [4] | inhibition [5] | inhibition [6] | inhibition [7] | inhibition [8]
COc1ccc(CCNc2ncnc3c2oc2ccccc23)cc1OC | 15.8% | 34.9% (active) | 2.85% | 32.5% (active) | 34.5% (active) | 51.8% (active) | 58.1% (active) | 55.6% (active)
O=C(NCc1ccccc1)c1cccc(NC(=O)c2ccco2)c1 | 18.4% | 50.7% (active) | 26.9% | 48.9% (active) | 35.5% (active) | 51.6% (active) | 51.1% (active) | 68.5% (active)
Cc1cc2c(=Cc3ccc(N(C)C)cc3)c3ccccc3n2[n+]1C | 44.8% (active) | 74.8% (active) | 23.9% | 74.5% (active) | 76.2% (active) | 108% (active) | 89.4% (active) | 93.4% (active)
COc1ccc(N=C(NN)c2ccc3ccccc3n2)cc1 | -51.2% | -47.1% | -105% | -65% | -92.3% | -81.3% | -83.5% | -96.2%
COc1ccc(C(=O)Nc2nc3ccccc3s2)c(OC)c1 | 92.8% (active) | 91.5% (active) | 84.7% (active) | 87.5% (active) | 93.4% (active) | 93.9% (active) | 92.3% (active) | 90.2% (active)
Cc1ccc2ccc3ccc(C)nc3c2n1 | 42.1% | 70.6% (active) | 44.8% | 68.2% (active) | 77.2% (active) | 85.8% (active) | 87.4% (active) | 68.9% (active)
CCN1CCN(/C=N/c2nc3c(s2)CCCC3)CC1 | 19.2% | -9.09% | -62.9% | -59.3% | -69.4% | -91.2% | -86.7% | -69.9%
CCN(CC)CCCNc1nc2ccccc2c2[nH]c3ccc(OC)cc3c12 | -19.2% | 49% (active) | -3.04% | 48.8% (active) | 30.1% (active) | 44.4% (active) | 60.5% (active) | 71.7% (active)
CC(=NNC(=S)N1CC2CCC(CC2)C1)c1ccccn1 | 35.5% | 54.8% (active) | 1.55% | 49.8% (active) | 59.4% (active) | 98.3% (active) | 77.3% (active) | 64.6% (active)
CN1OC[C@@H]2CN[C@H](c3ccc(-c4cc5ccccc5o4)cc3)C[C@@H]21 | 83.3% (active) | 76.8% (active) | 68.6% (active) | 68.7% (active) | 78.3% (active) | 62.2% (active) | 79.8% (active) | 65.2% (active)
CN(C)CC1CCC/C(=C\c2ccc(OC(=O)c3ccc(Cl)cc3)cc2)C1=O (centres undefined) | 50.4% (active) | 60.2% (active) | 29.9% | 58.1% (active) | 70.8% (active) | 89.9% (active) | 76.4% (active) | 69.3% (active)
Cc1ccc(O)c(N=Nc2nccs2)c1 | 65.3% (active) | 57% (active) | 36% | 55.5% (active) | 79.3% (active) | 97.6% (active) | 78.5% (active) | 62.3% (active)
O=C(c1ccccc1)c1nn(-c2ccc(Cl)cc2)c(=O)cc1C(F)(F)F | 65.3% (active) | 62.6% (active) | 21.8% | 51.2% (active) | 73.3% (active) | 72.6% (active) | 70% (active) | 74.8% (active)
